# According to the supplement of paper PMC8728848:
# The full list was thinned out, with the strongest signals kept by preference.
# B1: SJCP1084 (Schistosoma japonicum) (protein)
# chain: MRIINLVIISTALLLINLLQTKSQANGEDTKNGTPDDPGLTKSTELKVEVQALLKDKKTNMRVKWNENLLDNTKPEYHNLRDEACELLLQIVRSVVPLSQDDGECKDVTFTKYVVGTKDGAVNVKLTITFKDSVAINQKPMDLKLKLENDFKNLQSESTLKATKPTFTVKVEKRLIPISKPQTTPPTTAKNDASKENVGDIGGEDSTVPTAAPATAASANEEKDEGDKDNKDSQHPNVLTSNVNDRNLIIALVALMILAIGVALTAAVKQR
# How the values were obtained:
# Test in all cases: glycan array binding signal (z-score within array); higher = stronger binding
# Settings in all cases: glycan notation: IUPAC condensed, linker removed
# [1] = molecular target: Gal(b1-4)GlcNAc(b1-3)Gal(b1-4)GlcNAc(b1-3)Gal(b1-4)GlcNAc(b1-3)Gal(b1-4)GlcNAc(b1-3)Gal(b1-4)GlcNAc(b1-2)Man(a1-3)[Gal(b1-4)GlcNAc(b1-3)Gal(b1-4)GlcNAc(b1-3)Gal(b1-4)GlcNAc(b1-3)Gal(b1-4)GlcNAc(b1-3)Gal(b1-4)GlcNAc(b1-2)Man(a1-6)]Man(b1-4)GlcNAc(b1-4)[Fuc(a1-6)]GlcNAc
# Method in brief: (§1)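 From the Consortium for Functional Glycomics database, 3228 arrays were curated, keeping only those whose protein sequence was available. Binding is given as a within-array Z-score averaged across arrays sharing a protein sequence and across linkers. Negative Z-scores can be read as non-binding.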
# [2] = molecular target: Gal(b1-4)GlcNAc(b1-3)Gal(b1-4)GlcNAc(b1-3)Gal(b1-4)GlcNAc(b1-3)Gal(b1-4)GlcNAc(b1-3)Gal(b1-4)GlcNAc(b1-2)[Gal(b1-4)GlcNAc(b1-3)Gal(b1-4)GlcNAc(b1-3)Gal(b1-4)GlcNAc(b1-3)Gal(b1-4)GlcNAc(b1-3)Gal(b1-4)GlcNAc(b1-6)]Man(a1-6)[Gal(b1-4)GlcNAc(b1-3)Gal(b1-4)GlcNAc(b1-3)Gal(b1-4)GlcNAc(b1-3)Gal(b1-4)GlcNAc(b1-3)Gal(b1-4)GlcNAc(b1-2)Man(a1-3)]Man(b1-4)GlcNAc(b1-4)[Fuc(a1-6)]GlcNAc
# Method in brief: as §1
# [3] = molecular target: Gal(b1-4)GlcNAc(b1-3)Gal(b1-4)GlcNAc(b1-3)[Gal(b1-4)GlcNAc(b1-3)Gal(b1-4)GlcNAc(b1-6)]GalNAc
# Method in brief: as §1
# [4] = molecular target: Gal3S(b1-4)GlcNAc
# Method in brief: as §1
# [5] = molecular target: GalNAc(b1-3)Gal(a1-4)Gal(b1-4)GlcNAc
# Method in brief: as §1
# [6] = molecular target: GlcNAc(a1-4)Gal(b1-4)GlcNAc(b1-3)Gal(b1-4)[Fuc(a1-3)]GlcNAc(b1-3)Gal(b1-4)[Fuc(a1-3)]GlcNAc
# Method in brief: as §1
# [7] = molecular target: GlcNAc(b1-3)Gal(b1-4)GlcNAc(b1-3)Gal(b1-4)GlcNAc(b1-2)Man(a1-3)[GlcNAc(b1-3)Gal(b1-4)GlcNAc(b1-3)Gal(b1-4)GlcNAc(b1-2)Man(a1-6)]Man(b1-4)GlcNAc(b1-4)GlcNAc
# Method in brief: as §1
# [8] = molecular target: GlcNAc(b1-3)Gal(b1-4)GlcNAc(b1-3)Gal(b1-4)GlcNAc(b1-3)Gal(b1-4)GlcNAc(b1-2)Man(a1-3)[GlcNAc(b1-3)Gal(b1-4)GlcNAc(b1-3)Gal(b1-4)GlcNAc(b1-3)Gal(b1-4)GlcNAc(b1-2)Man(a1-6)]Man(b1-4)GlcNAc(b1-4)[Fuc(a1-6)]GlcNAc
# Method in brief: as §1
# [9] = molecular target: GlcNAc(b1-3)Gal(b1-4)GlcNAc(b1-3)Gal(b1-4)GlcNAc(b1-3)Gal(b1-4)GlcNAc(b1-3)Gal(b1-4)GlcNAc(b1-2)Man(a1-3)[GlcNAc(b1-3)Gal(b1-4)GlcNAc(b1-3)Gal(b1-4)GlcNAc(b1-3)Gal(b1-4)GlcNAc(b1-3)Gal(b1-4)GlcNAc(b1-2)Man(a1-6)]Man(b1-4)GlcNAc(b1-4)[Fuc(a1-6)]GlcNAc
# Method in brief: as §1
# [10] = molecular target: GlcNAc(b1-3)Gal(b1-4)GlcNAc(b1-3)Gal(b1-4)GlcNAc(b1-3)Gal(b1-4)GlcNAc(b1-3)Gal(b1-4)GlcNAc(b1-2)[GlcNAc(b1-3)Gal(b1-4)GlcNAc(b1-3)Gal(b1-4)GlcNAc(b1-3)Gal(b1-4)GlcNAc(b1-3)Gal(b1-4)GlcNAc(b1-6)]Man(a1-6)[GlcNAc(b1-3)Gal(b1-4)GlcNAc(b1-3)Gal(b1-4)GlcNAc(b1-3)Gal(b1-4)GlcNAc(b1-3)Gal(b1-4)GlcNAc(b1-2)Man(a1-3)]Man(b1-4)GlcNAc(b1-4)[Fuc(a1-6)]GlcNAc
# Method in brief: as §1
# [11] = molecular target: GlcNAc(b1-3)Man
# Method in brief: as §1
# [12] = molecular target: Neu5Ac(a2-3)Gal(b1-3)GalNAc
# Method in brief: as §1
# [13] = molecular target: Neu5Ac(a2-3)Gal(b1-3)GalNAc(b1-4)[Neu5Ac(a2-3)]Gal(b1-4)Glc
# Method in brief: as §1
# [14] = molecular target: Neu5Ac(a2-3)Gal(b1-3)GlcNAc(b1-2)Man(a1-3)[GlcNAc(b1-4)][Neu5Ac(a2-3)Gal(b1-3)GlcNAc(b1-2)Man(a1-6)]Man(b1-4)GlcNAc(b1-4)GlcNAc
# Method in brief: as §1
# [15] = molecular target: Neu5Ac(a2-3)Gal(b1-3)[Neu5Ac(a2-6)]GalNAc
# Method in brief: as §1
# [16] = molecular target: Neu5Ac(a2-3)Gal(b1-4)GlcNAc(b1-2)Man(a1-3)[Neu5Ac(a2-3)Gal(b1-4)GlcNAc(b1-2)Man(a1-6)]Man(b1-4)GlcNAc(b1-4)GlcNAc
# Method in brief: as §1
# [17] = molecular target: Neu5Ac(a2-3)Gal(b1-4)GlcNAc(b1-3)Gal(b1-3)GlcNAc
# Method in brief: as §1
# [18] = molecular target: Neu5Ac(a2-3)Gal(b1-4)GlcNAc(b1-3)Gal(b1-4)GlcNAc(b1-2)Man(a1-3)[Neu5Ac(a2-3)Gal(b1-4)GlcNAc(b1-3)Gal(b1-4)GlcNAc(b1-2)Man(a1-6)]Man(b1-4)GlcNAc(b1-4)GlcNAc
# Method in brief: as §1
# [19] = molecular target: Neu5Ac(a2-3)Gal(b1-4)GlcNAc(b1-3)Gal(b1-4)[Fuc(a1-3)]GlcNAc
# Method in brief: as §1
# [20] = molecular target: Neu5Ac(a2-3)Gal(b1-4)[Fuc(a1-3)]GlcNAc(b1-3)Gal(b1-4)[Fuc(a1-3)]GlcNAc(b1-3)Gal(b1-4)[Fuc(a1-3)]GlcNAc
# Method in brief: as §1
# [21] = molecular target: Neu5Ac(a2-3)[GalNAc(b1-4)]Gal(b1-4)Glc
# Method in brief: as §1
# [22] = molecular target: Neu5Ac(a2-6)Gal(b1-3)GlcNAc(b1-3)[Gal(b1-4)GlcNAc(b1-6)]Gal(b1-4)Glc
# Method in brief: as §1
# [23] = molecular target: Neu5Ac(a2-8)Neu5Gc(a2-3)Gal(b1-4)GlcNAc
# Method in brief: as §1
binder,measurement,setting,value
B1,glycan array binding signal (z-score),[1],4.28
same,glycan array binding signal (z-score),[2],4.79
same,glycan array binding signal (z-score),[3],1.47
same,glycan array binding signal (z-score),[4],-0.79
same,glycan array binding signal (z-score),[5],0.632
same,glycan array binding signal (z-score),[6],2.09
same,glycan array binding signal (z-score),[7],1.03
same,glycan array binding signal (z-score),[8],1.66
same,glycan array binding signal (z-score),[9],-0.466
same,glycan array binding signal (z-score),[10],2.68
same,glycan array binding signal (z-score),[11],0.248
same,glycan array binding signal (z-score),[12],-0.71
same,glycan array binding signal (z-score),[13],-0.565
same,glycan array binding signal (z-score),[14],-0.628
same,glycan array binding signal (z-score),[15],-0.036
same,glycan array binding signal (z-score),[16],0.105
same,glycan array binding signal (z-score),[17],-0.757
same,glycan array binding signal (z-score),[18],-0.701
same,glycan array binding signal (z-score),[19],-0.263
same,glycan array binding signal (z-score),[20],0.379
same,glycan array binding signal (z-score),[21],-0.474
same,glycan array binding signal (z-score),[22],-0.092
same,glycan array binding signal (z-score),[23],-0.605
